Test results published in PubChem BioAssay AID1053205 (Broad Institute, 2014).
Measured potencies and affinities stand elsewhere. Inconclusive results are not listed. Unmarked numbers belong to inactive results.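 Rule for the calls: active = compounds lowering the FRET ratio whose fitted half-maximal concentration is at most twice their top tested dose; inconclusive = flat partial drop between 30 and 70 percent, or bad fit; inactive = the rest.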

molecular target: Voltage-dependent L-type calcium channel subunit alpha-1D (Homo sapiens) (UniProt Q01668); experiment: inhibitors of CaV1.3 ICDI-IQ binding, dose response, cell-based, HEK293, YFP-IQ/CFP-ICDI FRET, cherry-picks (AID 1053205); details: HEK293 YFP-IQ/CFP-ICDI FRET ratio, 10 min; series mostly up to 35 µM; FRET change, negative = inhibition: at the top concentration;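 note: 0% = median of neutral control wells and -100% = median of positive control wells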
Sequence (Q01668 whole entry, looked up): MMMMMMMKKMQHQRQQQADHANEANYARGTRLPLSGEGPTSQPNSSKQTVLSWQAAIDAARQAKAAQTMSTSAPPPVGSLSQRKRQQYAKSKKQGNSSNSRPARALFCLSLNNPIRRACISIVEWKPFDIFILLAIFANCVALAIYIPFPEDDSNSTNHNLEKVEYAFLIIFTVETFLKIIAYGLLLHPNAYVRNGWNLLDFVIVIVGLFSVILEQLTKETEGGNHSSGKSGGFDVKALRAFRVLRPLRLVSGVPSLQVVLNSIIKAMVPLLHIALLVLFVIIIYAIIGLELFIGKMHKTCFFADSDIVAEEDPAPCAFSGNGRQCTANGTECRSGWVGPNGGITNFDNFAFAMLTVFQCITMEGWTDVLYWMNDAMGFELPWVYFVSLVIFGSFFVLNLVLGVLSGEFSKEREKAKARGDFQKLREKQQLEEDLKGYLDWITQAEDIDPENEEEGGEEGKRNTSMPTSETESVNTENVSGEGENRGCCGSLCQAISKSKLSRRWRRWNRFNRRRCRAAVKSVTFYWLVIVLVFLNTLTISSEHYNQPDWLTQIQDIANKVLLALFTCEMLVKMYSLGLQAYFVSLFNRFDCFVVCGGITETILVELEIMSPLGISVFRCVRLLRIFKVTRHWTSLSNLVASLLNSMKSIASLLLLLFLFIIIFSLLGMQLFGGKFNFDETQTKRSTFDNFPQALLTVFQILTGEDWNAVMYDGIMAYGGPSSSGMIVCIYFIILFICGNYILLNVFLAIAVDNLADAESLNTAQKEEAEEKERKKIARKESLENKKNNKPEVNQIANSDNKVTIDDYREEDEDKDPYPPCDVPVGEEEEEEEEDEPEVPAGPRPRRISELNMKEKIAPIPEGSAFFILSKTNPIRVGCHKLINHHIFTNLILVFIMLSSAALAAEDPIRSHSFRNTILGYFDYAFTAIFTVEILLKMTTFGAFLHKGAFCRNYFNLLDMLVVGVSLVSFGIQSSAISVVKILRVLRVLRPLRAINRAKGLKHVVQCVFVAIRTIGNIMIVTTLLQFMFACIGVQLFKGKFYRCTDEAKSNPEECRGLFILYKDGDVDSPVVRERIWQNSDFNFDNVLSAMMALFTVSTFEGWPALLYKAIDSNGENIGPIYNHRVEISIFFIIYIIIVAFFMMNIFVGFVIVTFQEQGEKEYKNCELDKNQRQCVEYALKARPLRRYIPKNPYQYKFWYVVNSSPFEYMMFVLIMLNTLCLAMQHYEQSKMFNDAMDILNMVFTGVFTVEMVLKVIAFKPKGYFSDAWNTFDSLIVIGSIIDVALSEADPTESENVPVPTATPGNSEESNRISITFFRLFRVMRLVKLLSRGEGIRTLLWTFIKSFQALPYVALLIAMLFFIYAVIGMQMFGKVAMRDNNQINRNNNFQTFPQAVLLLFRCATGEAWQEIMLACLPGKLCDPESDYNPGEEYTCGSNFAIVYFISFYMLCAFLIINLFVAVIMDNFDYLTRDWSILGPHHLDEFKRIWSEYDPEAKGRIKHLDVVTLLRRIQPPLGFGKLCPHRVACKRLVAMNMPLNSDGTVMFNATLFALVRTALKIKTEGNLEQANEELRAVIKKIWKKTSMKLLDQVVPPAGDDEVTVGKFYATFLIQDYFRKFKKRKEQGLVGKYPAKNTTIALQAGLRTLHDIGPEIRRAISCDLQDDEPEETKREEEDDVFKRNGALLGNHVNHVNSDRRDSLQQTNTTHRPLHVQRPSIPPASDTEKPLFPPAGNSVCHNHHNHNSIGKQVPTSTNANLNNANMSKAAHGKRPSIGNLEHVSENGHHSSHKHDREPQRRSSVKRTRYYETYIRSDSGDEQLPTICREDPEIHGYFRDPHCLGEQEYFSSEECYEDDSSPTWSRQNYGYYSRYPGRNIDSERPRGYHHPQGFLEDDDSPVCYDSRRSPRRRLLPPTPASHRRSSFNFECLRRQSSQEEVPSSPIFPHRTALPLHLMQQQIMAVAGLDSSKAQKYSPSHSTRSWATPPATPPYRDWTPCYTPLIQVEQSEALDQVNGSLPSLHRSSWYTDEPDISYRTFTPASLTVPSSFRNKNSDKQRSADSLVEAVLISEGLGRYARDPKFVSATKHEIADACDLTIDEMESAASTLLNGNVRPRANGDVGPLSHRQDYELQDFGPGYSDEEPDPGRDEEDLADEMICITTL

SMILES | FRET change, negative = inhibition
N#C/C(=C\c1ccc(N2CCOCC2)o1)C(=O)NCCc1ccccc1 | 166% [at 8 µM]
CCOC(=O)C(NC(=O)c1ccccc1)(OCC1(CC)COC1)C(F)(F)F (stereo not drawn) | -14.9%
CC(=O)c1cc2c(ccc3ccccc32)oc1=O | 84.2%
Cn1nc(-c2ccc(Cl)cc2)c2cc(C(=O)N3CCN(c4ccccc4)CC3)sc21 | 11.8%
Cc1c(C(=O)NCc2ccc3c(c2)OCCO3)sc(=O)n1Cc1ccccc1F | 16.7%
N#Cc1c2ccc(O)cc2n2ccccc12 | 435%
COc1ccc(C2CC(c3ccccc3)=NN2c2ccc(C(N)=O)cc2)cc1 (stereo not drawn) | -13.1%
Cc1nc2ccccc2c2oc(C(=O)NCCCN3CCC(C)CC3)cc12 | 5.53%
Cc1ccc(OCC(=O)NNc2c3ccccc3nc3ccccc23)cc1 | 8.32%
CCCOc1ccccc1/C=C1\SC(N)=NC1=O | 78.1%
S=c1[nH]c2ccc(Cc3ccc4[nH]c(=S)[nH]c4c3)cc2[nH]1 | 16.8%
CCN1C(=O)c2cccc3c(S(=O)(=O)N(C)C)ccc1c23 | 252%
CCc1nc(SCC(=O)c2ccccc2)c2ccccc2n1 | 44.6%
CN1CCN(c2nc3ccccn3c(=O)c2/C=C(\C#N)S(=O)(=O)c2ccccc2)CC1 | 37.4%
Cc1cccn2c(=O)c3cc(C(=O)NCc4ccc(F)cc4)c(=N)n(CCCN4CCOCC4)c3nc12 | 90.3%
O=[N+]([O-])c1cccc(-c2n[nH]c(=S)n2-c2ccc(Br)cc2)c1 | -27.8%
CCOc1ccc(-n2c(SCC(=O)Nc3nccs3)nnc2-c2ccoc2C)cc1 | -21.4%
CCN(CC)CCCNc1nc(C)cc(COC)c1C#N | -0.747%
